Results from PubChem BioAssay.
Values without a mark were called inactive. Calls of active or inactive are those of the source. No rule for the calls is given here.

experiment: fluorescence interference in NS3h assay format, artefact control for HCV NS3 helicase inhibitor project, biochemical, NIH Clinical Collection (AID 743272); conditions: fluorescence interference counterscreen, hits give low values;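 also: HCV NS3 helicase with a Cy5 labelled single stranded DNA probe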

Row | Structure (SMILES) | fluorescence ratio
1 | CNNCc1ccc(C(=O)NC(C)C)cc1 | 1.02
2 | Nc1nc2c(ncn2CCC(CO)CO)c(=O)[nH]1 | 1.01
3 | O=C1CC2(CCCC2)CC(=O)N1CCNCC1COc2ccccc2O1 (stereo not drawn) | 0.98
4 | Cn1nnc2c(C(N)=O)ncn2c1=O | 0.9
5 | O=C1[C@H]2CCCC[C@H]2C(=O)N1CCCCN1CCN(c2nsc3ccccc23)CC1 | 0.96
6 | O=C(O)CCNC(=O)c1ccc(N=Nc2ccc(O)c(C(=O)O)c2)cc1 | 0.94
7 | CC(Oc1c(Cl)cccc1Cl)C1=NCCN1 (stereo not drawn) | 0.95
8 | CN1CCN(C2=Nc3cc(F)ccc3Cc3ccccc32)CC1 | 0.9
9 | COC(=O)C1=C(C)NC(C)=C(C(=O)OC(C)C)C1c1cccc2nonc12 (stereo not drawn) | 0.98
10 | CCOc1cc(N)c(Cl)cc1C(=O)NCC1CN(Cc2ccc(F)cc2)CCO1 (stereo not drawn) | 0.95
11 | O=c1c(-c2ccccc2)c1-c1ccccc1 | 0.79 (active)
12 | O=C1Nc2ccc(Cl)cc2[C@@](C#CC2CC2)(C(F)(F)F)O1 | 0.99
13 | Nc1nc(N)nc(-c2cc(Cl)ccc2Cl)n1 | 1.02
14 | OCCOCCN1CCN(C2=Nc3ccccc3Sc3ccccc32)CC1 | 0.95
15 | CC(=O)Nc1ccc(CC(=O)O)cc1 | 0.93
16 | O=c1[nH]cnc2c1ncn2[C@H]1CC[C@@H](CO)O1 | 1.01
17 | COC(=O)C1=C(C)NC(C)=C(C(=O)O[C@@H]2CCCN(Cc3ccccc3)C2)[C@@H]1c1cccc([N+](=O)[O-])c1 | 0.94
18 | Cc1c(O)cccc1C(=O)N[C@@H](CSc1ccccc1)[C@H](O)CN1C[C@H]2CCCC[C@H]2C[C@H]1C(=O)NC(C)(C)C | 0.94
19 | CCc1nn(CCCN2CCN(c3cccc(Cl)c3)CC2)c(=O)n1CCOc1ccccc1 | 0.99

Row | Structure (SMILES) | fluorescence ratio
20 | Nc1[nH]c(=O)ncc1F | 0.97
21 | O=C1CCc2ccc(OCCCCN3CCN(c4cccc(Cl)c4Cl)CC3)cc2N1 | 1.02
22 | COc1cc(C(=O)NC2CCCNC2)cc(OC)c1OC (stereo not drawn) | 0.98
23 | COc1ccc(C(=O)NCc2ccc(OCCN(C)C)cc2)cc1OC | 1.05
24 | COCc1c(C(C)C)nc(C(C)C)c(/C=C/[C@@H](O)C[C@@H](O)CC(=O)O)c1-c1ccc(F)cc1 | 0.99
25 | CC(C)(C)C(O)/C=C/c1ccc2c(c1)OCO2 (stereo not drawn) | 0.88
26 | Cc1ccnc2c1NC(=O)c1cccnc1N2C1CC1 | 1
27 | CCOc1cc(CC(=O)N[C@@H](CC(C)C)c2ccccc2N2CCCCC2)ccc1C(=O)O | 1.02
28 | Nc1c2c(nc3c1CCC3)CCCC2 | 0.9
29 | CCOC(=O)OC(C)OC1=C(C(=O)Nc2ccccn2)N(C)S(=O)(=O)c2ccccc21 (stereo not drawn) | 0.96
30 | CN1CCN(c2c(F)cc3c(=O)c(C(=O)O)cn4c3c2SCC4)CC1 | 0.99
31 | Cc1nc2n(c(=O)c1CCN1CCC(c3noc4cc(F)ccc34)CC1)CCCC2 | 1.02
32 | O=C(O)/C=C/c1ccc(Cn2ccnc2)cc1 | 0.97
33 | O=C(NCCO[N+](=O)[O-])c1cccnc1 | 1.02
34 | Cc1nc2ccc(CN(C)c3ccc(C(=O)N[C@@H](CCC(=O)O)C(=O)O)s3)cc2c(=O)[nH]1 | 0.88
35 | CCCN1CCCC[C@H]1C(=O)Nc1c(C)cccc1C | 0.92
36 | COc1cc2c(cc1OC)C(=O)C(CC1CCN(Cc3ccccc3)CC1)C2 (stereo not drawn) | 1.04
37 | N#Cc1ccc(C(c2ccc(C#N)cc2)n2cncn2)cc1 | 0.97
38 | Cc1[nH]cnc1CN1CCc2c(c3ccccc3n2C)C1=O | 0.96
